Records with an inconclusive call do not appear. Values without a mark were called inactive. Active and inactive are the calls of the source. The call rests on the fitted dose curve; in most records, active means well fitted inhibition curve with a large enough effect; inconclusive means small, poorly fitted or top-dose-only effect; inactive means flat fitted curve, though single readings scatter.

Consider 40 molecules from PubChem BioAssay (NCATS).
On the % scale 0 is the no-effect control and ±100 the full control effect; potency means the concentration at half of the fitted maximal effect.

Calcium and integrin-binding protein 1 (Homo sapiens), sequence (Q99828 whole entry, looked up): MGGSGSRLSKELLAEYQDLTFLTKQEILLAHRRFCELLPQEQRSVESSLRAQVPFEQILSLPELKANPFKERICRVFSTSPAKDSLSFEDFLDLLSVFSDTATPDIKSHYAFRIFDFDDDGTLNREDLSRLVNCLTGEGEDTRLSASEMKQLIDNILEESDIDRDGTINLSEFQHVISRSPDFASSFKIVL

The target in the assay is Calcium and integrin-binding protein 1 (Homo sapiens) (UniProt Q99828). The assay is described as follows: Primary qHTS for Identification of Calcium Integrin Binding Protein 1 (CIB1) Competitor (AID 1508620).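 On activity change, negative = inhibition: GST tagged CIB1 binding a fluorescein labelled alphaIIb integrin peptide tracer; top concentration of the series differs between compounds.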 Particulars: CIB1-GST / FITC-alphaIIb peptide fluorescence polarization; series mostly up to 114 µM; activity change, negative = inhibition: at the top concentration. A digest of the protocol:
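CIB1-GST (1 uM final) and compound incubated 15 min at room temperature before adding FITC-alphaIIb peptide tracer (100 nM final). Competition for binding read by fluorescence polarization (ex 480, em 540) after another 15 min at room temperature.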
A general note: In qHTS, concentration-response curves come from the screen itself.
`O=C(CNC(=O)c1ccccc1)OC(C(=O)Nc1cc([N+](=O)[O-])ccc1F)c1ccccc1` (stereo not given): the “activity change, negative = inhibition” value was -9.3%.

Regarding `COc1ccc(C(=O)N(Cc2ccccc2)Cc2ccccc2)cc1COc1ccc(NC(C)=O)cc1`, the “activity change, negative = inhibition” value is 1.79%.

For the molecule `Cc1cc2c(s1)c1cnn(Cc3ccc(C#N)cc3)c(=O)c1n2C`, the “activity change, negative = inhibition” value was 0.5%.

For the molecule `CC(=O)N1CCN(c2nc(-c3ccc(Br)cc3)cs2)CC1`, the “activity change, negative = inhibition” value was 3.15%.

In the case of `Cc1cc2c(s1)c1cnn(Cc3cccc4cccnc34)c(=O)c1n2C`, the “activity change, negative = inhibition” value was -1.07%.

Turning to `COc1cc(NS(=O)(=O)c2ccc3ccccc3c2)c2ncccc2c1`, the “activity change, negative = inhibition” value is -2.28%.

As to `COc1ccc(C2=Nn3c(nnc3-c3ccccc3Cl)SC2)cc1OC1CCOC1` (stereo not given), the “activity change, negative = inhibition” value was -1.02%.

For `FC(F)(F)c1ccccc1-c1nc(NCc2ccc(-c3cccnc3)cc2)c2[nH]cnc2n1`, the “activity change, negative = inhibition” value was -5.1%.

`N#Cc1nc(-c2cccc3ccccc23)oc1NC1CNC1`: the “activity change, negative = inhibition” value is -4.65%.

On to `Cc1cnc(-c2ccccc2C(C)C)nc1NCC1CCN(c2cccnc2)CC1`, for which the “activity change, negative = inhibition” value is 31.2%.

Turning to `CC(=O)N[C@@H](Cc1ccc(O)cc1)C(=O)N[C@H](C(=O)N[C@@H](C)C(=O)N[C@H](C#N)CC(=O)O)C(C)C`, the “activity change, negative = inhibition” value is 3.79%.

For the molecule `COc1ccc(C(CC(=O)N2CC(C)CC(C)C2)c2c(O)cc(OC)cc2OC)cc1` (stereo not given), the “activity change, negative = inhibition” value is 4.16% [at 228 µM].

`COc1ccc(C(=O)N(Cc2cccs2)Cc2cccs2)c(O)c1`: the “activity change, negative = inhibition” value is -0.161%.

On to `Cc1cc(C)n2ncc(C(=O)Nc3ccc4c(c3)OCO4)c2n1`, for which the “activity change, negative = inhibition” value was -1.23%.

For `O=C(O)c1ccc2c(c1)C(=O)N([C@H](Cc1ccc(Cl)cc1)C(=O)O)C2=O`, the “activity change, negative = inhibition” value is -0.712%.

For the molecule `CC(=O)Nc1sc2c(c1-c1nc3ccccc3s1)CCN(C1COC1)C2`, the Potency is 14.1 µM (active).

In the case of `Cc1cccc(-n2cnc3cc(C(=O)N4CCCC(C)(C)C4)ccc32)c1`, the “activity change, negative = inhibition” value was -0.693%.

Consider `Cc1cnc(-c2ccccc2N(C)C)nc1NCc1ccc(-c2cccnc2)cc1`, for which the “activity change, negative = inhibition” value is 3.11%.

For `Cc1ccc2nc3sc(C(=O)NCCN4CCOCC4)cc3cc2c1`, the “activity change, negative = inhibition” value is -6.06%.

Take `Cc1c(C(=O)OCC(C)(C)C)[nH]c2c1C(=O)CC(c1ccco1)C2` (stereo not given): the “activity change, negative = inhibition” value is -14%.

On to `Cc1nc2ccc(Nc3nc(Nc4c(C)cc(C=CC#N)cc4C)nc4nc[nH]c34)cc2s1`, for which the “activity change, negative = inhibition” value is -15.5%.

For `COc1cc(OC)cc(N2CCN(C(=S)Nc3cc(C)cc(C)n3)CC2)c1`, the “activity change, negative = inhibition” value is -2.1%.

As for `Cc1cc(NS(=O)(=O)c2ccc(NC(=O)Cc3ccc(C)c(C)c3)cc2)no1`, the “activity change, negative = inhibition” value is -16.3%.

As to `Clc1ccc(CSc2nc3ncc(Br)cc3[nH]2)cc1`, the “activity change, negative = inhibition” value is 1.11%.

Regarding `COc1ccc(C2Nc3ccccc3C(=O)N2Cc2ccccc2OC)cc1COc1c(C)cc(NC(C)=O)cc1C` (stereo not given), the “activity change, negative = inhibition” value is -2.21%.

As to `N#Cc1cc(NC(=O)Nc2nnc(-c3ccncc3)s2)ccc1Br`, the “activity change, negative = inhibition” value was -2.24%.

For `NC(=O)C1CCN(c2nc(-c3ccc(-c4ccccc4)cc3)cs2)CC1`, the “activity change, negative = inhibition” value was 2.07%.

Regarding `O=C(Nc1nnc(-c2ccncc2)s1)Nc1ccc(Cl)cc1Cl`, the “activity change, negative = inhibition” value is 6.31%.

Regarding `Cc1csc(CNc2ncnc3ccc(-c4ccoc4)cc23)c1`, the “activity change, negative = inhibition” value was -7.36%.

Regarding `COc1ccc(C)cc1NC(=O)C(OC(=O)CNC(=O)c1ccccc1)c1ccccc1` (stereo not given), the “activity change, negative = inhibition” value was 2.18%.

Consider `CCCCN(C)C(=O)Cn1nc(-c2ccc(OC)cc2)ccc1=O`, for which the “activity change, negative = inhibition” value is 0.31%.

On to `Cc1noc(C)c1-c1ccc2ncnc(NCc3ccc(C(F)(F)F)cc3)c2c1`, for which the “activity change, negative = inhibition” value is 1.92%.

`COc1cccc(C2c3c(ncn(-c4cccc(OC)c4)c3=N)Oc3ccc4ccccc4c32)c1` (stereo not given): the “activity change, negative = inhibition” value is 8.33%.

With `COc1ccc(C2Nc3ccccc3C(=O)N2Cc2cccnc2)cc1COc1ccc(NC(C)=O)cc1` (stereo not given), the “activity change, negative = inhibition” value was 1.98%.

Turning to `COc1cccc(NC(=S)N2CCN(c3ccc4ccccc4n3)CC2)n1`, the “activity change, negative = inhibition” value is 4.67%.

On to `COc1cccc(C2c3c(ncn(CCN4CCOCC4)c3=N)Oc3ccc4ccccc4c32)c1` (stereo not given), for which the “activity change, negative = inhibition” value was -0.37%.

Take `O=S(=O)(c1ccc2c(c1)OCCO2)N1CCN(S(=O)(=O)c2c(F)cccc2F)CC1`: the “activity change, negative = inhibition” value was -4.79%.

Take `Cc1cccc(-n2cnc3cc(C(=O)N4CCOCC4)ccc32)c1`: the “activity change, negative = inhibition” value was 0.762%.

For `CC(C)(C)CNc1nc(C#N)nc(Nc2ccccc2)n1`, the “activity change, negative = inhibition” value is 1.5%.

Consider `Oc1ccc(CNc2nccc3ccccc23)c2cccnc12`, for which the “activity change, negative = inhibition” value was 0.4%.
